Consider 20 molecules from PubChem BioAssay.

Unmarked numbers belong to inactive results. For some of these results: Measured potencies and affinities stand elsewhere. Calls of active or inactive are those of the source. Unless noted, no rule for the calls is given here.

Assay [1] is described as follows: antimalarial activity against Dd2 strain (AID 2302;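 active = growth inhibition above 50% at the single 2 µM test dose, taken to imply half-maximal potency below 2 µM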;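 also: 0% = DMSO untreated growth and 100% = chloroquine plus artemisinin killed control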). Conditions: P. falciparum Dd2 in RBCs, LDH growth readout, 72 h; at 2 µM; hits give high values.
Assay [2] can be described thus: human hepatoma cell viability loss – ATP luminescence, cytotoxicity control for P. falciparum antimalarial project, primary screen (AID 2303;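 active = inhibition above 50%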;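 also: 0% = DMSO wells and 100% = digitonin-killed cells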). Conditions: HepG2 viability, 24-48 h, at 10 µM, hits give high values.
Assay [3] has as its target L-lactate dehydrogenase (Plasmodium falciparum (isolate CDC / Honduras)) (UniProt Q27743). In words: PfLDH activity inhibition – cell lysate, 3D7 strain, counter-screen for P. falciparum growth inhibition project (AID 2304).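 Also: 0% = vehicle and 100% = reference inhibitor.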 Conditions: P. falciparum 3D7 crude extract, LDH APAD/NBT absorbance; at 2 µM; hits give high values. In general terms: A counterscreen serves to expose hits that act by an unwanted route or on another target.

A short description of assay [4]: inhibition of 3D7 malaria parasite growth – strain 3D7 (AID 2306).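 Also: 0% = DMSO wells and 100% = chloroquine plus artemisinin control wells.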 Conditions: P. falciparum 3D7 erythrocytic growth, LDH absorbance, 72 h; at 2 µM; hits give high values.
The target in assay [5] is Calcium-dependent protein kinase 1 (Plasmodium falciparum (isolate 3D7)) (UniProt P62344). The assay can be described thus: PfCDPK1 kinase inhibitors, biochemical, TCAMS library (AID 1159585; cut-off not given, nearly all actives have IC50 up to about 0.98 µM;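 also: inhibitors leave more ATP so luminescence rises with inhibition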). Conditions: recombinant PfCDPK1, Kinase-Glo ATP depletion luminescence.
Calcium-dependent protein kinase 1 (Plasmodium falciparum (isolate 3D7)), sequence (P62344 whole entry, looked up): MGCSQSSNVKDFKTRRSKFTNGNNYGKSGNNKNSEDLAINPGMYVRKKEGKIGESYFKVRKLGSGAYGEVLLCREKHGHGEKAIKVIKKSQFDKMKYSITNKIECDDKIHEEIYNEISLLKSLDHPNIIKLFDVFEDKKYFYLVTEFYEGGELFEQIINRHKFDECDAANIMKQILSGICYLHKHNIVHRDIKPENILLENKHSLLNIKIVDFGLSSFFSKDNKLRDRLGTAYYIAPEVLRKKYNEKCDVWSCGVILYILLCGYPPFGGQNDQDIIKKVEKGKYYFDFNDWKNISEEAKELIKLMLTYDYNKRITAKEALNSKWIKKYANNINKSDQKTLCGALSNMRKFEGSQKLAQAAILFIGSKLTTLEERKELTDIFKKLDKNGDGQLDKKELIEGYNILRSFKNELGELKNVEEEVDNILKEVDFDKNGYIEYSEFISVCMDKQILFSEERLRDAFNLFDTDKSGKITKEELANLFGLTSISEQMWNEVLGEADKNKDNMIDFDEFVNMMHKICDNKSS
The target in assay [6] is Plasmodium falciparum protein kinase 6 (PK6, PF3D7_1337100) (UniProt Q8IDW1). In words: PfPK6 kinase inhibitors, biochemical, TCAMS library (AID 1159586). As to conditions: recombinant PfPK6, Kinase-Glo ATP depletion luminescence. (In Kinase-Glo more light means more ATP remaining.)
Plasmodium falciparum protein kinase 6 (PK6, PF3D7_1337100), sequence (Q8IDW1 1-305): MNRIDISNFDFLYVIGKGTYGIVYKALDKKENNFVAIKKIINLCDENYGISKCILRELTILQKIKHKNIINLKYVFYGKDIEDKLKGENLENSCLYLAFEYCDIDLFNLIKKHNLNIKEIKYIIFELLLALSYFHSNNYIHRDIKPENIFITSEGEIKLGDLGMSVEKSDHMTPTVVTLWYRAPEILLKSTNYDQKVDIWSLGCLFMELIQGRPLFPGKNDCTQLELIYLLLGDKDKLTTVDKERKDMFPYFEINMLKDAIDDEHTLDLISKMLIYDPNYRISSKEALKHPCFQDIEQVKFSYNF
Assay [7] deals with Protein kinase 7 (PK7), Plasmodium falciparum 3D7 (PF3D7_0213400) (UniProt Q7YTF7). In words: inhibition of Plasmodium PK7 catalytic activity – biochemical, TCAMS antimalarial set, Kinase-Glo luminescence (AID 1159587). As to conditions: recombinant PfPK7, Kinase-Glo ATP depletion luminescence.
Protein kinase 7 (PK7), Plasmodium falciparum 3D7 (PF3D7_0213400), sequence (Q7YTF7 1-343): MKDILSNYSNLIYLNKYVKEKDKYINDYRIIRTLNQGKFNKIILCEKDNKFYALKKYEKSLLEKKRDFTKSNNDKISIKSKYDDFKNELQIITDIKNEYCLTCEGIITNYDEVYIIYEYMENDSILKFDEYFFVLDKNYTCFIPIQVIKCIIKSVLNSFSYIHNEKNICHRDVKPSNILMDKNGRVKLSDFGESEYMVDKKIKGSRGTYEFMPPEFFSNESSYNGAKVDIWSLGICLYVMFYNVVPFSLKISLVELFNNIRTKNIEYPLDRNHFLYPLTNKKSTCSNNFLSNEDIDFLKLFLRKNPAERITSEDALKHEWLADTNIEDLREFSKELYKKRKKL
Assay [8] addresses Calcium-dependent protein kinase 4 (Plasmodium falciparum (isolate 3D7)) (UniProt Q8IBS5). In words: PfCDPK4 kinase inhibitors, biochemical, TCAMS library (AID 1159588; cut-off not given, nearly all actives have IC50 up to about 0.91 µM). Conditions: recombinant PfCDPK4, Kinase-Glo ATP depletion luminescence.

Calcium-dependent protein kinase 4 (Plasmodium falciparum (isolate 3D7)), sequence (Q8IBS5 whole entry, looked up): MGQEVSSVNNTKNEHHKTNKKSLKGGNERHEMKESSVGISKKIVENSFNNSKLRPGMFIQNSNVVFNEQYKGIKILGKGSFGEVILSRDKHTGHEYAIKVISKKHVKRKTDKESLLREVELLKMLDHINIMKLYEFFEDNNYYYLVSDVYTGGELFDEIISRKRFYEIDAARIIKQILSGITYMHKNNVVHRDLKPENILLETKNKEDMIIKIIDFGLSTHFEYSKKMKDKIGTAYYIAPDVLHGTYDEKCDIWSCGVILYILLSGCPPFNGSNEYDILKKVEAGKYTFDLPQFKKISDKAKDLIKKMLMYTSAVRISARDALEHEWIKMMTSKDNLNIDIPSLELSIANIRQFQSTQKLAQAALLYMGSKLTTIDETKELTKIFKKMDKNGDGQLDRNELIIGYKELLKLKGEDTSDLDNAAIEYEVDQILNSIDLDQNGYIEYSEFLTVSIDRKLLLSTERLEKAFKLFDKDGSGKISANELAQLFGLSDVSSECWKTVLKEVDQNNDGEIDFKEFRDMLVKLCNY
L-lactate dehydrogenase (Plasmodium falciparum (isolate CDC / Honduras)), sequence (Q27743 whole entry, looked up): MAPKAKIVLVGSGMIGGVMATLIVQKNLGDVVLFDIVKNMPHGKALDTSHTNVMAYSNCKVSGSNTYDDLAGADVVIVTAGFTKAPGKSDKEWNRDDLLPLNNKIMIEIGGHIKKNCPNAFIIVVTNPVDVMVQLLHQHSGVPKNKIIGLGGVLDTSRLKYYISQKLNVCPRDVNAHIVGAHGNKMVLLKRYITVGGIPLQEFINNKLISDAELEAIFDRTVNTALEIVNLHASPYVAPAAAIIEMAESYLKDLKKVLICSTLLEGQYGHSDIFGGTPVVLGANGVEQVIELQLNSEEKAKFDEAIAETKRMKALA

As usually defined, the inhibition is the drop in the measured response relative to a control, in per cent. As for `Cc1cccc(Nc2nccc(NCC(O)c3ccc(C(F)(F)F)cc3)n2)c1` (stereo not given), the growth inhibition in assay [1] is 54% (active); in assay [4], 101% (active). The inhibition is 11% in assay [2] and 0% in assay [3]. Moreover, the result in assay [5], in assay [6], in assay [7] and in assay [8] was inactive.
On to `CC(=O)Nc1cccc(C(=O)Nc2cccc(-c3ccc(-c4nc5ccc(F)cc5[nH]4)cc3)c2)c1`, for which the growth inhibition in assay [1] is 9%; in assay [4], 95% (active). The inhibition was 60% (active) in assay [2] and 5% in assay [3]. For the same molecule, the outcome in assay [5], in assay [6], in assay [7] and in assay [8] was inactive.
For `NCCCCc1c(-c2ccc(Cl)c(Cl)c2)[nH]c2ccc(Cl)cc12`, the growth inhibition in assay [1] is 20%; in assay [4], 97% (active). For the same molecule, the inhibition is 33% in assay [2] and -9% in assay [3]. Further, the outcome in assay [5], in assay [6], in assay [7] and in assay [8] was inactive.
As for `CN(C)CCCn1c(N)c(-c2nc3ccccc3[nH]2)c2nc(C#N)c(C#N)nc21`, the values for the growth inhibition in assay [1] and in assay [4] were 101% (active) and 102% (active), respectively. The values for the inhibition in assay [2] and in assay [3] were 100% (active) and -1%, respectively. Besides, the result in assay [5], in assay [6], in assay [7] and in assay [8] was inactive.
For `COc1cc2nc(N3CCC(CNC(=O)/C=C/c4cccc(C)c4)CC3)nc(N)c2cc1OC`, the growth inhibition is 68% (active) in assay [1] and 101% (active) in assay [4]. Moreover, the inhibition in assay [2] is 16%; in assay [3], -8%. The result in assay [5], in assay [6], in assay [7] and in assay [8] was inactive.
As to `O=C1C(C2CCC(c3ccc(Cl)cc3)CC2)=C2OCC3COC2(O3)c2ccccc21` (stereo not given), the growth inhibition is 97% (active) in assay [1] and 98% (active) in assay [4]. The inhibition in assay [2] is 7%; in assay [3], -2%. In addition, the outcome in assay [5], in assay [6], in assay [7] and in assay [8] was inactive.
As for `CN1CCC(Oc2ccc(NC(=O)c3ccc4c(=O)n(Cc5ccccc5)cnc4c3)cc2Cl)CC1`, the growth inhibition in assay [1] was 20%; in assay [4], 95% (active). Besides, the inhibition is 23% in assay [2] and 0% in assay [3]. The outcome in assay [5], in assay [6], in assay [7] and in assay [8] was inactive.
For the molecule `FC(F)(F)c1ccc2nccc(NN=Cc3cccc(Cl)c3)c2c1`, the growth inhibition is 2% in assay [1] and 97% (active) in assay [4]. The inhibition in assay [2] was -3%; in assay [3] it was -8%. The result in assay [5], in assay [6], in assay [7] and in assay [8] was inactive.
For `COc1ccccc1CC1CCCN(C2CCC(NC(=O)c3cc4ccccc4[nH]3)CC2)C1` (stereo not given), the growth inhibition was 21% in assay [1] and 98% (active) in assay [4]. Further, the inhibition in assay [2] was 23%; in assay [3] it was -2%. The result in assay [5], in assay [6], in assay [7] and in assay [8] was inactive.
Regarding `COc1ccc(NC(=O)Nc2ccc(-c3cccc(-c4nc5ccccc5[nH]4)c3)cc2)cc1`, the growth inhibition is 41% in assay [1] and 99% (active) in assay [4]. Further, the inhibition in assay [2] was 44%; in assay [3], 3%. Moreover, the outcome in assay [5], in assay [6], in assay [7] and in assay [8] was inactive.
Regarding `OCC1CCN(Cc2cccc(-c3ccc(-c4nc5ccc(F)cc5[nH]4)cc3)c2)CC1`, the growth inhibition in assay [1] was 86% (active); in assay [4], 101% (active). Moreover, the values for the inhibition in assay [2] and in assay [3] were 11% and 4%, respectively. Moreover, the outcome in assay [5], in assay [6], in assay [7] and in assay [8] was inactive.
For `Fc1cccc(COc2ccc(Nc3ncnc4sc(C#CC5CCCCN5)cc34)cc2Cl)c1` (stereo not given), the growth inhibition in assay [1] was 100% (active); in assay [4], 101% (active). Further, the figures for the inhibition in assay [2] and in assay [3] were 30% and 3%, respectively. Moreover, the result in assay [5], in assay [6], in assay [7] and in assay [8] was inactive.
On to `N#CC1(c2ccccc2)CCN(c2nc(NCCCN3CCCC3=O)nc(N3CCCC4CCCCC43)n2)CC1` (stereo not given), for which the growth inhibition is 92% (active) in assay [1] and 95% (active) in assay [4]. Further, the inhibition in assay [2] was -2%; in assay [3], 3%. Moreover, the outcome in assay [5], in assay [6], in assay [7] and in assay [8] was inactive.
In the case of `O=C(NC1CCN(c2ccnc3ccccc23)C1)c1ccc(OC(F)(F)F)cc1` (stereo not given), the growth inhibition in assay [1] was 68% (active); in assay [4] it was 89% (active). Also, the inhibition was 35% in assay [2] and -4% in assay [3]. Further, the outcome in assay [5], in assay [6], in assay [7] and in assay [8] was inactive.
As to `O=C(Nc1ccc([N+](=O)[O-])cc1Cl)c1cc2ccccc2cc1O`, the growth inhibition in assay [1] was 28%; in assay [4] it was 94% (active). Moreover, the inhibition in assay [2] was 6%; in assay [3] it was 0%. Also, the result in assay [5], in assay [6], in assay [7] and in assay [8] was inactive.
In the case of `CC1(C)CCC(C)(C)c2c1ccc(C1CCN(CCCCNC(=O)c3ccc(-c4ccc(C#N)cc4)cc3)CC1)c2OCC(N)=O`, the growth inhibition is 100% (active) in assay [1] and 102% (active) in assay [4]. In addition, the inhibition in assay [2] is 99% (active); in assay [3], -3%. Also, the outcome in assay [5], in assay [6], in assay [7] and in assay [8] was inactive.
On to `O=C(COc1ccc(Cl)c(Cl)c1)NCCCCCN1CCCN(C(=O)Nc2cc(Cl)cc(Cl)c2)CC1`, for which the figures for the growth inhibition in assay [1] and in assay [4] were 1% and 89% (active), respectively. For the same molecule, the inhibition in assay [2] is 44%; in assay [3], -5%. Moreover, the result in assay [5], in assay [6], in assay [7] and in assay [8] was inactive.
`COc1ccc(NC(=O)NC2CCN(c3ccnc4cc(Cl)ccc34)C2)cc1` (stereo not given): the growth inhibition in assay [1] was 69% (active); in assay [4] it was 101% (active). Further, the inhibition in assay [2] is 10%; in assay [3], -2%. Also, the outcome in assay [5], in assay [6], in assay [7] and in assay [8] was inactive.
On to `CCCCN(Cc1cc(Cl)c(OCC)c(OC)c1)c1ccc(C(O)(C(F)(F)F)C(F)(F)F)cc1`, for which the growth inhibition in assay [1] was 97% (active); in assay [4], 92% (active). For the same molecule, the inhibition in assay [2] is 5%; in assay [3], -6%. Moreover, the outcome in assay [5], in assay [6], in assay [7] and in assay [8] was inactive.
In the case of `CCCCCCCCCn1c(NCc2cc(Cl)ccc2O)nc2ccccc21`, the growth inhibition in assay [1] was 92% (active); in assay [4], 97% (active). In addition, the inhibition was 13% in assay [2] and -4% in assay [3]. Further, the result in assay [5], in assay [6], in assay [7] and in assay [8] was inactive.
